Measured values reported in the OligoGym collection.

What follows are sequences tested against PAFAH1B2 (assay: pooled miR-30 sensor sort-seq; sequence = guide strand). Details: shRNA.

Compared with TTCTGCTGTATTTTCGTGGTTA, TGTGCTGAGACATCCATCGGTC is lower in sensor-assay potency score (higher = more potent): 0.637 for the first, -0.024 for the second.

First: ATGAATTTAAACAACAATCTTC
Second: TAATATTCTCCAGTTCTCCATT
The sensor-assay potency score (higher = more potent) of the first is higher: -0.0238 for the first, -1.1 for the second.

Compared with TTGCTGCATTAACTGCACCATG, TACCCAGACAACAATGACCTTA is higher in sensor-assay potency score (higher = more potent): -1.37 for the first, -0.359 for the second.

First: TTACAGTCCAAAACAAATCTGT
Second: TTCTTCTGCTGTATTTTCGTGG
The sensor-assay potency score (higher = more potent) of the first is higher: 0.236 for the first, -0.326 for the second.

With TTGTGCTGAGACATCCATCGGT the sensor-assay potency score (higher = more potent) was 0.723.

These sequences were tested against PAG1 in the same assay as above. Details: shRNA.

Compared with TTACTGATGAGTACATAGCTGA, TACATAATAGAACATATCCTAA is lower in sensor-assay potency score (higher = more potent): -0.0368 for the first, -0.651 for the second.

Compared with TTCTTGTGTAGTTATCTGCCTA, TTTTTGTTTCTGTCCACCGAGG is lower in sensor-assay potency score (higher = more potent): -0.676 for the first, -1.07 for the second.

Going from TTTTCTTTTCTATATAGCGTTT to TTGTTTTTGATAACTACCTTTC, the sensor-assay potency score (higher = more potent) rises from -1.01 to -0.868.

First: TTTTTTGTTTCTGTCCACCGAG
Second: TAAATTTCACATAACCTGCTAT
The sensor-assay potency score (higher = more potent) of the first is lower: -0.11 for the first, 0.485 for the second.

Compared with TAAACTGTAGCATTAGCTCAAG, TTGCAAAATAATGACAACCAAC is lower in sensor-assay potency score (higher = more potent): -0.488 for the first, -1.68 for the second.

First: TAATATTTGAAAACTCTTGGGG
Second: TTAAACTGTAGCATTAGCTCAA
The sensor-assay potency score (higher = more potent) of the first is lower: 0.247 for the first, 0.54 for the second.
